Assay results reported in PubChem BioAssay (NCATS).
Results filed as inconclusive are left out. Activity calls are given as the source filed them. Calls follow the shape of the dose curve; as a rule, active = well fitted curve in the direction sought with a large enough effect; inconclusive = small, poorly fitted or top-dose-only effect, or another doubt; inactive = no such curve, though single readings can be large; an effect the other way counts as inactive or inconclusive.

Legend:
[1] = P-glycoprotein substrates identified in KB-8-5-11 adenocarcinoma cell line, qHTS therapeutic library screen (AID 1346987); also: nearly all actives have a fitted effect of over 65% in size
Method in brief: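 In this qHTS, P-gp-rich KB-8-5-11 cells received library compounds across a concentration range. Viability was quantified by luminescence after 72 h at 37 degree C.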

[2] = NS1 protein of Zika virus - qHTS assay to identify small molecule inhibitors in human HEK 293 cells (AID 1347053); also: nearly all actives have a fitted effect of over 55% in size
Method in brief: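 Readout was TR-FRET using paired anti-NS1 antibodies after 24 h infection of HEK 293 cells with ZIKV MR766 (MOI = 0.5). Compound preceded virus by 1 h; reduced signal reflects lower NS1 expression.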

[3] = qHTS of pediatric cancer cell lines to identify multiple opportunities for drug repurposing: Primary screen for TC32 cells (AID 1347089); also: nearly all actives have a fitted effect of over 60% in size
Method in brief: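 In the primary qHTS, MIPE compounds were tested at 11 concentrations (0.78 nM to 46 µM) and NPC compounds at 8 (0.59 nM to 46 µM) on TC32 cells for 48 h. CellTiter-Glo luminescence gave viability.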

[4] = qHTS of pediatric cancer cell lines to identify multiple opportunities for drug repurposing: Primary screen for SJ-GBM2 cells (AID 1347091)
Method in brief: (§1)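 Viability measured as metabolically active cells via CellTiter-Glo luminescence following 48 hours of compound exposure, 11-point dilutions in confirmatory testing. 500-1,000 cells/well plated 5 hours before dosing; controls were DMSO and 2.3 µM bortezomib.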

[5] = qHTS of pediatric cancer cell lines to identify multiple opportunities for drug repurposing: Primary screen for A673 cells (AID 1347092); also: nearly all actives have a fitted effect of over 45% in size
Method in brief: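 48 h compound exposure, A673, 500-1,000 cells/well, 37 degrees C/5% CO2. MIPE: 11-point, 0.78 nM-46 µM; NPC: 8-point, 0.59 nM-46 µM (final). Readout CellTiter-Glo luminescence after 15 min RT.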

[6] = qHTS of pediatric cancer cell lines to identify multiple opportunities for drug repurposing: Primary screen for SK-N-MC cells (AID 1347093)
Method in brief: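 Metabolically active cells were quantified by ATP-dependent luminescence (CellTiter-Glo, 15 min at room temperature) following 48 h treatment. Cells had been plated at 500-1,000 per well and settled for 5 h beforehand.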

[7] = qHTS of pediatric cancer cell lines to identify multiple opportunities for drug repurposing: Primary screen for BT-37 cells (AID 1347094)
Method in brief: (§2)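 Cells plated at 500-1,000/well in growth medium, compounds added after 5 h. MIPE tested at 11 points (from 0.78 nM), NPC at 8 points (from 0.59 nM). CellTiter-Glo luminescence after 48 h; concentration-response curves from primary screen.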

[8] = qHTS of pediatric cancer cell lines to identify multiple opportunities for drug repurposing: Primary screen for U-2 OS cells (AID 1347096); also: nearly all actives have a fitted effect of over 50% in size
Method in brief: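 Viability after 48 h compound treatment at 37C, 500-1,000 cells/well, read as ATP luminescence with CellTiter-Glo. Primary screens used 11-point (MIPE, 0.78 nM-46 µM) or 8-point (NPC, 0.59 nM-46 µM) final concentrations; follow-up screens used 11-point dilutions.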

[9] = qHTS of pediatric cancer cell lines to identify multiple opportunities for drug repurposing: Primary screen for Saos-2 cells (AID 1347097); also: nearly all actives have a fitted effect of over 40% in size
Method in brief: as §2

[10] = qHTS of pediatric cancer cell lines to identify multiple opportunities for drug repurposing: Primary screen for SK-N-SH cells (AID 1347098); also: nearly all actives have a fitted effect of over 65% in size
Method in brief: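 Cells (500-1,000/well) rested 5 h, then received compounds for 48 h; metabolically active cells were measured by CellTiter-Glo luminescence. Final concentrations spanned up to 46 µM (MIPE, 11-point) or 0.59 nM-46 µM (NPC, 8-point) in primary screens, 11-point in follow-ups.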

[11] = qHTS of pediatric cancer cell lines to identify multiple opportunities for drug repurposing: Primary screen for DAOY cells (AID 1347090); also: nearly all actives have a fitted effect of over 55% in size
Method in brief: as §1

[12] = qHTS of pediatric cancer cell lines to identify multiple opportunities for drug repurposing: Primary screen for NB-EBc1 cells (AID 1347095)
Method in brief: as §2

Measured: Potency
Potency is read from the fitted curve at half-maximal effect.

NC(N)=Nc1nc(CSCCC(N)=NS(N)(=O)=O)cs1
inactive: [1] | [2] | [3] | [4] | [7] | [8] | [9]
active: [5] 11.8 µM | [6] 10.5 µM | [10] 19.2 µM

Cc1ccc(NC(=O)c2cccc(N(C)C)c2)cc1NC(=O)c1ccc(O)cc1
inactive: [1] | [2] | [11] | [4]
active: [3] 13.1 µM | [6] 0.187 µM | [7] 3.85 µM | [12] 11.8 µM | [10] 15.2 µM

Cc1ccccc1-n1c(Cn2nc(-c3cccc(O)c3)c3c(N)ncnc32)nc2cccc(C)c2c1=O
inactive: [1] | [2] | [3]
active: [11] 1.18 µM | [4] 0.0166 µM | [6] 0.0418 µM | [7] 0.0544 µM | [12] 0.0743 µM | [9] 0.059 µM

CCC(c1ccc(O)cc1)C(CC)c1ccc(O)cc1 (stereo not drawn)
active: [11] 0.59 µM | [6] 1.05 µM
inactive: [1] | [2] | [3] | [4] | [10]

Cc1c(C(=O)Nc2ccc(N3C[C@@H](C)O[C@@H](C)C3)nc2)cccc1-c1ccc(OC(F)(F)F)cc1
active: [4] 18.7 µM | [5] 7.43 µM | [6] 16.6 µM | [12] 14.8 µM | [9] 18.7 µM | [10] 3.41 µM
inactive: [1] | [2] | [3]

CCCCCOC(=O)Nc1nc(=O)n([C@@H]2O[C@H](C)[C@@H](O)C2O)cc1F (stereo partly drawn)
inactive: [1] | [2] | [3] | [4] | [5] | [7] | [12] | [8] | [10]

CCCC1OC2C[C@@H]3[C@H]4CCC5=CC(=O)C=C[C@]5(C)[C@H]4C(O)C[C@]3(C)[C@]2(C(=O)CO)O1 (stereo partly drawn)
inactive: [1] | [2] | [3] | [11] | [5]
active: [6] 20.9 µM

CC1CNc2c(cccc2S(=O)(=O)N[C@@H](CCCN=C(N)N)C(=O)N2CC[C@@H](C)C[C@@H]2C(=O)O)C1 (stereo partly drawn)
active: [4] 18.7 µM | [5] 5.9 µM | [6] 6.62 µM | [7] 10.9 µM | [12] 6.62 µM
inactive: [1] | [2] | [3] | [8]

CC(C)(C)c1[nH]cnc1C=c1[nH]c(=O)c(=Cc2ccccc2)[nH]c1=O
active: [1] 0.0024 µM | [2] 0.003 µM | [3] 0.0068 µM | [4] 0.001 µM | [5] 0.001 µM | [6] 0.001 µM | [12] 0.001 µM | [8] 42.9 µM | [9] 0.136 µM

COc1cc(C=CC(=O)O)ccc1O
inactive: [1] | [2] | [3] | [4] | [5] | [12] | [8] | [9]
active: [6] 20.9 µM

CC1(C)CC(=O)c2c(C(F)(F)F)nn(-c3ccc(C(N)=O)c(NC4CCC(O)CC4)c3)c2C1 (stereo not drawn)
active: [1] 0.418 µM | [2] 23.5 µM | [3] 0.208 µM | [4] 0.264 µM | [5] 0.118 µM | [6] 0.0743 µM | [12] 0.148 µM | [10] 0.304 µM
inactive: [8]

O=C(O)c1nc(=O)[nH]c(=O)[nH]1
inactive: [1] | [2] | [3] | [11] | [5] | [6] | [7] | [12] | [8] | [9] | [10]

C[C@@H](N)c1ccc(C(=O)Nc2ccnc3[nH]ccc23)cc1
active: [4] 11.8 µM | [5] 9.35 µM | [6] 26.4 µM | [9] 14.8 µM | [10] 21.5 µM
inactive: [1] | [2] | [3]

CC(C)[C@H](O)C(=O)N[C@@H](C)C(=O)N[C@@H]1C(=O)N(C)CCc2ccccc21
active: [5] 23.5 µM | [6] 18.7 µM
inactive: [1] | [2] | [3] | [4] | [12] | [8] | [10]

COc1ccc2c(c1)c(C1=C(c3c[nH]c4ccccc34)C(=O)NC1=O)cn2CCCN(C)C
inactive: [1] | [2] | [3] | [11] | [8]
active: [5] 23.5 µM | [12] 20.9 µM

COc1ccc(CCN(C)CCCOc2ccc(S(=O)(=O)c3[nH]c4ccccc4c3C(C)C)cc2)cc1OC
inactive: [1] | [2] | [3] | [11] | [8]
active: [7] 19.3 µM | [12] 20.9 µM

CCNC(=O)CCCC=CC[C@@H]1[C@H](C=CC(O)CCc2ccccc2)[C@@H](O)C[C@@H]1O (stereo partly drawn)
inactive: [1] | [2] | [3] | [4] | [5] | [12] | [8] | [9]

CC[C@]1(O)C[C@H]2CN(CCC3=c4ccccc4=N[C]3[C@@](C(=O)OC)(c3cc4c(cc3OC)N(C)[C@H]3[C@@](O)(C(N)=O)[C@H](O)[C@]5(CC)C=CCN6CC[C@]43[C@@H]65)C2)C1
active: [1] 1.48 µM | [2] 1.66 µM | [3] 0.0587 µM | [4] 0.001 µM | [5] 0.0148 µM | [6] 0.0235 µM | [12] 0.0296 µM | [9] 0.148 µM
